# Results: PubChem BioAssay (Tox21)
# Values joined by “and” are separate entries in the source; they are usually repeats but may differ in a detail not shown here. Equal values may be shown once. Inconclusive results are not listed. A call without a number means that no potency is given here. More than one record can exist for a structure, and the calls need not agree. Active and inactive are the calls of the source. Unless noted, calls come from the whole dose curve; as a rule, active = well fitted curve in the direction sought with a large enough effect in the repeat runs; inconclusive = weak or mixed curves; inactive = no such curve, though single readings can be large; an effect the other way counts as inactive or inconclusive.
# How the values were obtained:
# [1] = qHTS assay to identify small molecule agonists of the vitamin D receptor (VDR) signaling pathway - cell viability counter screen (AID 743224); conditions: VDR-bla HEK293T viability, CellTiter-Glo luminescence, 16 h; series mostly up to 62.6 µM; note: nearly all actives have a fitted effect of over 50% in size; note: potency is the fitted concentration of half-maximal effect
# In short: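 VDR-bla cells, 4 h after plating, exposed to compounds for 16 h at 37C; viability then read in the same wells as CellTiter-Glo luminescence after 30 min at room temperature, following the bla FRET read.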
# [2] = qHTS assay to identify small molecule antagonists of the vitamin D receptor (VDR) signaling pathway - cell viability counter screen (AID 743225); conditions: VDR-bla HEK293T viability, CellTiter-Glo luminescence, 16 h; series mostly up to 61 µM; note: nearly all actives have a fitted effect of over 50% in size; note: potency is the fitted concentration of half-maximal effect
# In short: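 Parallel cytotoxicity test: VDR-UAS-bla HEK 293T, 3 nM (final) 1-alpha,25-dihydroxyvitamin D3 with test compound, 16 h, 37C. Endpoint is CellTiter-Glo luminescence in the same wells.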
# [3] = qHTS assay to identify small molecule agonists of the NFkB signaling pathway - cell viability counter screen (AID 1159515; calls by dose curve; note: nearly all actives have a fitted effect of over 55% in size; note: potency is the fitted concentration of half-maximal effect); conditions: NFkB-bla ME-180 viability, CellTiter-Glo luminescence, 5 h; series mostly up to 61 µM
# In short: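 NFkB-bla ME-180 cells, 2,000/well, plated overnight at 37 C; compound added for 5 hr at 37 C. Viability read in the same wells as the bla reporter, by CellTiter-Glo luminescence after 30 min at room temperature.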
# [4] = qHTS assay to identify small molecule agonists of the endoplasmic reticulum stress response signaling pathway (AID 1159516; active = well fitted activation curve with a large enough effect in the signal ratio in the repeat runs, not every such curve was filed as active; the % refers to the signal ratio); conditions: ESRE-bla HeLa, ER stress beta-lactamase reporter, 5 h; series mostly up to 61 µM
# In short: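 CellSensor ESRE-bla HeLa cells, 1,500 per well, plated overnight, then exposed to compounds for 5 hr at 37 C. Beta-lactamase reporter read with LiveBLAzer B/G FRET substrate after 2 hr at room temperature, 405 nm excitation, 460 and 530 nm emission.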
# [5] = qHTS assay to identify small molecule antagonists of the retinoid-related orphan receptor gamma (ROR-gamma) signaling pathway - cell viability counter screen (AID 1159520); conditions: Tet-on RORgamma CHO cells viability, ATP luminescence, 16 h; series mostly up to 92.4 µM; note: nearly all actives have a fitted effect of over 50% in size; note: potency is the fitted concentration of half-maximal effect
# In short: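 Cytotoxicity was read from cellular ATP (CellTiter-Glo luminescence) after 16 hr at 37 C with 1 uM doxycycline induction. The inducer was added 2 hr after compound transfer to Tet-on ROR gamma CHO cells.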
# [6] = qHTS assay to identify small molecule agonists of the AP-1 signaling pathway - cell viability counter screen (AID 1159525; calls by dose curve; note: nearly all actives have a fitted effect of over 55% in size; note: potency is the fitted concentration of half-maximal effect); conditions: ME-180 AP-1-bla cells viability, ATP luminescence, 5 h; series mostly up to 76.8 µM
# In short: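 Luminescent ATP readout (Cell Titer Glo, 30 min RT), normalised to DMSO and tetra n-octyl ammonium bromide controls. Cells were ME-180 AP-1-bla in 0.5% dialyzed FBS Opti-MEM, with a 5 h, 37 °C compound exposure.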
# [7] = qHTS assay to identify small molecule agonists of the AP-1 signaling pathway (AID 1159526; calls by dose curve); conditions: ME-180 (cervical carcinoma) AP-1-bla reporter, beta-lactamase FRET ratio, 5 h; series mostly up to 76.8 µM
# [8] = molecular target: Retinoic acid receptor RXR-alpha (Homo sapiens) (UniProt P19793); assay: qHTS assay to identify small molecule agonists of the RXR signaling pathway (AID 1159527; calls by dose curve; note: nearly all actives have a fitted effect of over 35% in size); conditions: HEK293T RXRa-UAS-bla, beta-lactamase ratio, 16 h; series mostly up to 76.8 µM
# In short: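 16 hr incubation of compound-treated RXR-alpha-UAS-bla HEK 293T cells (2% charcoal-stripped FBS, 37 C) preceded a 2 hr room-temperature LiveBLAzer FRET substrate step and blue/green fluorescence measurement.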
# [9] = qHTS assay to identify small molecule agonists of the RXR signaling pathway - cell viability counter screen (AID 1159529); conditions: RXR-alpha-bla HEK293T viability, CellTiter-Glo, 16 h; series mostly up to 76.8 µM; note: nearly all actives have a fitted effect of over 50% in size; note: potency is the fitted concentration of half-maximal effect
# In short: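 In this parallel viability measure, GeneBLAzer RXR-alpha HEK 293T cells (2% charcoal-stripped FBS) were given a 5 hr preincubation, treated with compounds 16 hr at 37 C, and read by CellTiter-Glo luminescence.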
# [10] = qHTS assay to identify small molecule antagonists of the retinoid acid receptor (RAR) signaling pathway - cell viability counter screen (AID 1159551); conditions: C3RL4 cells viability, ATP luminescence (CellTiter-Glo), 6 h; series mostly up to 92.4 µM; note: nearly all actives have a fitted effect of over 35% in size; note: potency is the fitted concentration of half-maximal effect
# In short: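 C3RL4 RARE-luciferase cells, 1,000/well, incubated overnight, then dosed with compound plus 1 uM retinol (final). After 6 hr at 37 C, viability read by CellTiter-Glo ATP luminescence following 30 min at room temperature.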
# [11] = qHTS assay to identify small molecule agonists of the endoplasmic reticulum stress response signaling pathway - cell viability counter screen (AID 1159517; calls by dose curve); conditions: ESRE-bla HeLa viability, CellTiter-Glo luminescence, 5 h; series mostly up to 61 µM
# In short: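 HeLa cells carrying an ESRE-driven beta-lactamase reporter receive compound for 5 hr at 37 C. Cell viability is then gauged with CellTiter-Glo by luminescence, 30 min at room temperature.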
# [12] = qHTS assay to identify small molecule antagonists of the retinoic acid receptor (RAR) signaling pathway (AID 1159552; note: nearly all actives have a fitted effect of over 50% in size; note: potency is the fitted concentration of half-maximal effect); conditions: C3RL4 RARE luciferase reporter, retinol-stimulated, 6 h; series mostly up to 92.4 µM
# In short: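 C3RL4 RARE-luc cells, overnight plating; retinol 1 uM final added right after compound; 6 hr 37 C; luciferase read at 30 min RT.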
# [13] = qHTS assay to identify small molecule agonists of the retinoic acid receptor (RAR) signaling pathway (AID 1159553); conditions: C3RL4 RARE luciferase reporter, agonist, 6 h; activation: at 73.3 µM (top of the series) unless noted; note: potency is the fitted concentration of half-maximal effect
# In short: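 C3RL4 RARE-luciferase cells were seeded at 1,000/well and grown overnight at 37 C, then exposed to compounds for 6 hr at 37 C, 5% CO2. Luciferase reagent was added and luminescence was read after 30 min at room temperature.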
# [14] = molecular target: Nuclear receptor ROR-gamma (Homo sapiens) (UniProt P51449); assay: qHTS assay to identify small molecule antagonists of the retinoid-related orphan receptor gamma (ROR-gamma) signaling pathway (AID 1159521); conditions: Tet-on RORgamma CHO cells, RORE-luciferase, 16 h; series mostly up to 92.4 µM
# In short: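 Decreased RORE-driven luciferase luminescence indicates antagonism. Tet-on RORγ CHO cells received compound, then 1 uM final doxycycline 2 h later; signal read after 16 h incubation.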
# Retinoic acid receptor RXR-alpha (Homo sapiens), sequence (P19793 whole entry, looked up): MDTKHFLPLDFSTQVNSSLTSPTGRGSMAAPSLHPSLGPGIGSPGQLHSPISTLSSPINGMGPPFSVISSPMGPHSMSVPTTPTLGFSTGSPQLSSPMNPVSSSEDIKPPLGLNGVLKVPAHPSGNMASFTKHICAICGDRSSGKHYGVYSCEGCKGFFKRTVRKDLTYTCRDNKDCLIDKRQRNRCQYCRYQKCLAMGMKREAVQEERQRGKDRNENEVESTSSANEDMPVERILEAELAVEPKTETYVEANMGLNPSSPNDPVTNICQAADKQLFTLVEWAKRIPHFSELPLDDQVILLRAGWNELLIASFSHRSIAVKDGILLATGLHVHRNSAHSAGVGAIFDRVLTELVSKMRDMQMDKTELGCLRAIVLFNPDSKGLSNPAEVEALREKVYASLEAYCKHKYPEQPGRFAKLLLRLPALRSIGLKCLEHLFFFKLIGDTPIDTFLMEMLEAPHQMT
SMILES,Potency [1],Potency [2],Potency [3],Potency [4],Potency [5],Potency [6],outcome [7],Potency [8],Potency [9],Potency [10],Potency [11],Potency [12],Potency [13],Potency [14]
Cl,inactive,inactive,inactive,inactive,inactive,inactive,inactive,inactive,inactive,inactive,,,,
CCC[CH2][Sn]([Cl])([CH2]CCC)[CH2]CCC,437 nM (active) and 1.23 µM (active),618 nM (active) and 3.47 µM (active),1.1 µM (active) and 1.95 µM (active),,1.54 µM (active) and 1.72 µM (active),873 nM (active) and 1.74 µM (active),,,1.1 µM (active),3.86 µM (active) and 8.63 µM (active),1.74 µM (active) and 3.09 µM (active),,,
Nc1ccc([N+](=O)[O-])cc1N,inactive,inactive,inactive,inactive,inactive,34.7 µM (active) and inactive,inactive,inactive,inactive,,,13.7 µM (active) and inactive,68.5 µM (active) and 68.6 µM (active),
Clc1ccccc1-c1nnc(-c2ccccc2Cl)nn1,inactive,inactive,inactive,inactive,inactive,inactive,inactive,inactive,inactive,inactive,,inactive,6.8 µM (active),inactive
O=C1Nc2ccc(Cl)cc2C(c2ccccc2)=NC1O (stereo not given),inactive,inactive,inactive,inactive,inactive,inactive,inactive,inactive,inactive,inactive,,inactive,inactive,inactive
